CYP2C9 inh: blockers of cytochrome P450 2C9 activity – biochemical, luminescence, ADME assay, primary screen. AID 777, 2007. P11712. CYP2C9 Supersomes, luciferin-H conversion. inhibition, % at 5 µM. 96,000 compounds, 20% hits;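 active = blocking of liver enzyme CYP2C9 beyond about 50% at 5 µM, limit read from the data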
Target sequence (P11712 whole entry, looked up): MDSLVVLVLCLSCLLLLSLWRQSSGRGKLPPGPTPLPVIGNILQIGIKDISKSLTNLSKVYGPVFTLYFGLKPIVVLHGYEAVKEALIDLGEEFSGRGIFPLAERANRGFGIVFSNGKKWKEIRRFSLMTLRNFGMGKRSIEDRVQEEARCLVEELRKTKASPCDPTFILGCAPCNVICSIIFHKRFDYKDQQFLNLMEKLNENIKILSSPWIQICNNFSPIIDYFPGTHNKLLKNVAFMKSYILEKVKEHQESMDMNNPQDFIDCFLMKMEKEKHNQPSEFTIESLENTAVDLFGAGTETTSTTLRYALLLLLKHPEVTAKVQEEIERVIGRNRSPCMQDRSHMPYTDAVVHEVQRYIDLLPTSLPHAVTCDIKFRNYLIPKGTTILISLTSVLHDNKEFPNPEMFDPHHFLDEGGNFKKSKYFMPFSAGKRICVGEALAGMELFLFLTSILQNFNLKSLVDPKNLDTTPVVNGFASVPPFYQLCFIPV
CYP2C19 inhib: blockers of cytochrome P450 2C19 activity – biochemical, luminescence, ADME assay, primary screen; P33261; CYP2C19 Supersomes, luciferin-H EGE luminescence, 30 min; inhibition, % at 5 µM; 96,000 compounds, 21% hits;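 active = CYP2C19 inhibition above a set limit at 5 µM in the primary screen, cut at about 50% in these data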
CYP2C9 act: human CYP2C9 activators, primary screen, biochemical, luminescence; recombinant CYP2C9, luciferin-H conversion; active compounds read high; factor 1 = untreated enzyme, 0 = blocked; Cytochrome P450 2C9 (Homo sapiens), P11712; AID 1024, 2008; activation factor at 5 µM; 96,000 compounds, 1.4% hits;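 active = activation factor of 2 or more for CYP2C9 at a 5 µM dose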
CYP2C19 activ: human CYP2C19 activators, primary screen, biochemical, luminescence. 96,000 tested, under 10 active. recombinant CYP2C19, luciferin-H EGE luminescence; active compounds read high; 0 = fully inhibited enzyme, 1 = untreated enzyme. activation factor at 5 µM. Cytochrome P450 2C19 (Homo sapiens), P33261;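 active = activation factor of at least 2 at 5 µM in the primary screen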
Measles CPE: compounds protecting cells from measles virus cytopathic effect, primary screen, measles RdRp inhibitor project, single point, MLSMR library, absorbance | Measles virus-infected cells, CPE protection | protection (pct of control), % at 4 µM | 140,000 compounds, 1.5% hits; in the data active = protection mostly above about 24%, no sharp cut-off; inactive = mostly below about 26%
Hits are given with their value; - = inactive; . = no result given. Hits are enriched below; roughly 22% of the tested compounds scored in any of these assays.

SMILES | CYP2C9 inh | CYP2C19 inhib | CYP2C9 act | CYP2C19 activ | Measles CPE
COC(=O)c1cc(COc2ccc3oc(C)c(C(=O)OC)c3c2)c(C)o1 | - | - | - | - | -
CCn1nnc(-c2ccccc2NS(=O)(=O)c2ccc(S(=O)(=O)N(C)C3CCCCC3)cc2)n1 | 84 | - | - | - | -
CSC(=NCc1cccnc1)NS(=O)(=O)c1cccs1 | - | 65.0 | - | - | -
CCOCc1nc(N)[nH]c(=O)c1Cc1ccc(OC(C)C)cc1 | . | . | . | . | -
CCOC(=O)N1CCN(C(=O)C(C)(C)Oc2ccc(Cl)cc2)CC1 | 84.4 | 73.6 | - | - | -
CCOc1ccc(C2C=C(c3ccc(F)cc3)Nc3ncnn32)cc1 (configuration not stated) | 59 | - | - | - | -
Cc1c(C(=O)NCc2ccccn2)sc2nc(-c3ccc(F)cc3)cn12 | 62.6 | - | - | - | -
CCCSc1nc(O)c(C(c2ccc(OC)c(O)c2)c2c(O)nc(SCCC)n(C)c2=O)c(=O)n1C | . | . | . | . | -
COc1ccccc1CC(NC(C)=O)C(=O)NC1CCN(C(=O)c2ccc([N+](=O)[O-])cc2)CC1 (configuration not stated) | . | . | . | . | -
Cn1c(C(=O)NCc2cccnc2)cc2sc(Cl)cc21 | 89 | 97 | - | - | -
CCOC(=O)C1=C(C)NC2=C(C(=O)CCC2)C1c1cn(Cc2ccc(Cl)cc2Cl)nc1-c1ccccc1 (configuration not stated) | 82.9 | 51.0 | - | - | -
CCOc1cc(CNn2nnnc2N)cc(Cl)c1OCC(=O)NC(C)(C)C | - | 91 | - | - | -
CCOC(=O)c1cc(-c2ccc(C)cc2)n(CCC(=O)NCCCOC)c1C | 100.0 | 93.0 | - | - | -
CCOC(=O)C(NCCc1ccccc1)(NC(C)=O)C(F)(F)F (configuration not stated) | . | . | . | . | -
COc1ccccc1CN1CCSCC1 | - | - | - | - | -
COc1ccccc1CNS(=O)(=O)c1ccc(NC(C)=O)cc1 | - | 77 | 2.1 | - | .
CCc1cccc(CC)c1NC(=O)C1CC(=O)N(c2ccc3c(c2)OCCO3)C1 (configuration not stated) | 89.4 | 74.1 | - | - | -
CCCc1cc(=O)n2c(nc3ccccc32)[nH]1 | - | - | - | - | -
COc1ccc(N2C(=O)[C@@H]3[C@H](C2=O)[C@H]2c4ccccc4C=CN2[C@@H]3C(=O)Nc2ccccc2)cc1 | 62.4 | - | - | - | -
COc1ccc(CNC(=O)CSCc2cnn(-c3ccccc3)c2-n2cccc2)cc1 | 98 | 96 | - | - | -
O=C(N/N=C/c1cccs1)c1cc(-c2cccc3ccccc23)n[nH]1 | . | . | . | . | -
CCOC(=O)C1=C(O)/C(=C\c2ccc(CNC(=O)C(=O)Nc3ccc(C)c(C)c3)o2)N=C1C | 82.6 | 55.2 | - | - | -
CC(Oc1ccccc1)C(=O)NNC(=O)c1ccccn1 (configuration not stated) | . | . | . | . | -
Cc1cccc(-c2nc3cc(NC(=O)C4CCCO4)ccc3o2)c1 (configuration not stated) | . | . | . | . | -
CCCCC/C=N\NC(=O)Cc1ccc([N+](=O)[O-])cc1 | . | . | . | . | -
SMILES | CYP2C9 inh | CYP2C19 inhib | CYP2C9 act | CYP2C19 activ | Measles CPE
COc1ccc(NC(=S)NNC(=O)C(C)n2nc(C)c([N+](=O)[O-])c2C)cc1 (configuration not stated) | - | - | - | - | -
C/C(=N\NS(=O)(=O)c1ccc(Cl)c([N+](=O)[O-])c1)c1cc2ccccc2o1 | 99.8 | 96.8 | - | - | -
C#CCn1c(=NC(=O)c2cccs2)sc2cccc(OCC)c21 | 67.6 | - | - | - | -
CC(C)(C)C1CCC(=O)C(C2(O)C(=O)Nc3ccccc32)C1 (configuration not stated) | - | - | - | - | -
O=C(NCC(c1ccc(F)cc1)N1CCOCC1)c1ccc(Br)o1 (configuration not stated) | - | 61 | - | - | -
CSc1nc(Oc2ccccc2)c2sccc2n1 | 60 | - | - | - | -
CC12CCC(c3c1nc1ccccc1[n+]3[O-])C2(C)C (configuration not stated) | . | . | . | . | -
O=C(NC1CCCC1)c1ccc(CSCc2ccccc2F)o1 | 86 | 92 | - | - | -
O=C(OCn1nnc2ccccc2c1=O)c1cc(-c2ccccc2)nc2ccccc12 | . | . | . | . | -
O=C1CC(N2CCN(C/C=C/c3ccccc3)CC2)C(=O)N1Cc1cccs1 (configuration not stated) | - | 55 | - | - | -
Cn1cnc2cc(NC(=O)c3ccc(Cl)cc3)ccc21 | . | . | . | . | -
Cc1csc(NC(=O)CSc2nc3sc(C)c(C)c3c(=O)[nH]2)n1 | 86 | - | - | - | -
CCCc1cc(=O)[nH]c(SCC(=O)Nc2ccc(OC(F)F)cc2)n1 | - | - | - | - | -
COc1cccc(C2=CC(c3ccc(N(C)C)cc3)n3nnnc3N2)c1 (configuration not stated) | - | - | - | - | -
O=C(Nc1cccc(Cl)c1)c1cc(S(=O)(=O)NCCc2ccc(Cl)cc2)ccc1F | . | . | . | . | -
CN(c1ccccc1)S(=O)(=O)c1cccc(C(=O)OCC(=O)NCc2ccc3c(c2)OCO3)c1 | . | . | . | . | -
Cc1cccc(-c2csc(NC(=O)c3cnccn3)c2C(=O)OC(C)C)c1 | 50.5 | - | - | - | -
COc1ccc(C(=S)N2CCCC2)cc1C | - | 91.0 | - | - | -
COc1ccc(C2CC(c3cccc(OC)c3)n3nc(N)nc3N2)cc1 (configuration not stated) | - | - | - | - | -
O=C(CC1CCCCC1)c1c(O)c2ccccc2oc1=O | - | - | - | - | -
CN1CCN(NC(=O)C2CC2)CC1 | . | . | . | . | -
CC[C@@H](C(=O)n1nc(C)cc1C)[C@H](NS(=O)(=O)c1ccc(C)cc1)c1ccccc1 | - | - | - | - | -
CC(c1ccccc1)C1C(C#N)=C(N)SC(N)=C1C#N (configuration not stated) | - | 93.4 | - | - | -
COc1cc(C(=O)Nc2ccc3c(c2)OCO3)ccc1-n1cnnn1 | - | - | - | - | -
COc1ccccc1-c1c(C)oc2cc(OC(=O)c3ccco3)ccc2c1=O | 55 | 64 | - | - | -
SMILES | CYP2C9 inh | CYP2C19 inhib | CYP2C9 act | CYP2C19 activ | Measles CPE
O=C1C2Sc3[nH]c(=O)sc3C(c3ccccc3)C2C(=O)N1c1ccc(Cl)cc1 (configuration not stated) | 52 | 67 | - | - | -
CC(C)C[C@H](N)c1nnc(S(=O)(=O)Cc2cccc(F)c2)o1 | - | - | - | - | -
Cc1coc(C)c1C(=O)CC1(O)C(=O)N(CCc2ccccc2)c2ccccc21 (configuration not stated) | - | - | - | - | -
O=C(NC1CCCCCCC1)c1ccc2c(c1)OCO2 | - | - | - | - | -
Cc1ccc(S(=O)(=O)N2CCOCC2)c(C)c1-n1cnnn1 | - | - | 3 | - | -
CSc1ccccc1NC(=O)COc1ccc(S(=O)(=O)N2CCCC2)cc1 | 80 | - | - | - | -
CCCCn1nnnc1SCC(=O)Nc1ccc(F)cc1 | 71 | 97 | - | - | -
Cc1nc2c(C(=O)N3CCCCC3)cnn2c(C)c1Cc1ccccc1F | - | 79 | - | - | -
